{
  "source": "ChEMBL document CHEMBL3988442",
  "about": "“University of Dundee, Small-Polar-MMV Screening Library” (2021)",
  "data": [
    {"biological_target": "T1, Aspartate--tRNA(Asp/Asn) ligase (Mycobacterium tuberculosis (strain ATCC 25618 / H37Rv)) (UniProt P9WFW3)", "T1 sequence (whole entry)": "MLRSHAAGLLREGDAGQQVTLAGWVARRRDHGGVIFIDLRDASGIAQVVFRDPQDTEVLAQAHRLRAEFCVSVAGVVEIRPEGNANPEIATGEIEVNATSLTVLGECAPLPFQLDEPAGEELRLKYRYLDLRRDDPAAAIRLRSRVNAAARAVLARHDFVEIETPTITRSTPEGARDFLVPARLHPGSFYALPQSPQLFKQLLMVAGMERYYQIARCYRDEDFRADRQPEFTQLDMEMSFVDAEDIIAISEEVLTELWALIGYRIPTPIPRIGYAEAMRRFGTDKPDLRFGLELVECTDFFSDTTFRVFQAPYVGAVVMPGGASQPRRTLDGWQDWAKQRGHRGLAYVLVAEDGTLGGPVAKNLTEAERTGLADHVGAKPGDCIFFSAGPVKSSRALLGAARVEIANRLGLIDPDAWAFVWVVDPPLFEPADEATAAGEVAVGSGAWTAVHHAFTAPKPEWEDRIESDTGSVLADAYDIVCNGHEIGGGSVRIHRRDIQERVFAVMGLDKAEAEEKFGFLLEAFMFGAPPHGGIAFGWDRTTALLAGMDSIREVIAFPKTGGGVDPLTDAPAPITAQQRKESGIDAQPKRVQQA", "test": "Assay for Asp RNA synthetase-1 from Mycobacterium tuberculosis", "format": "functional", "set-up": "scale not given: direction of the effect not stated beside the values", "conditions": "30 µM", "units": {"Percent Effect": "%"}, "values": [
      {"smiles": "c1cc(OCc2ccc3c(c2)OCO3)ccc1CNC1CC1", "Percent Effect": -1.47},
      {"smiles": "O=C1CC(c2cccnc2)C2(CCN(S(=O)(=O)C3CC3)CC2)N1", "note": "(stereo not given)", "Percent Effect": -1.76},
      {"smiles": "COc1c(CNCc2ccc(N(C)C)nc2)c(C(C)C)nn1C", "Percent Effect": 0.0333},
      {"smiles": "c1sc(C2CCCC2)nc1CN1CCn2c(nnc2C2CC2)C1", "Percent Effect": 3.23},
      {"smiles": "Cc1oc(-c2nc(C#N)c(N(C)C)o2)cc1S(=O)(=O)N1CCCC1", "Percent Effect": 0.145},
      {"smiles": "Cn1nc(CNC(=O)c2ccc(Cl)cc2)c2c1CCOC2", "Percent Effect": 2.4},
      {"smiles": "Cc1cc(C)n(CC2CCCN2C(=O)c2ccc3[nH]nnc3c2)n1", "note": "(stereo not given)", "Percent Effect": 3.71},
      {"smiles": "Cc1ccc(CN2CCC3(C2)C(=O)N(CC(C)C)c2ccccc23)s1", "note": "(stereo not given)", "Percent Effect": -0.155},
      {"smiles": "CC(C)(C)c1cn2nc(N3CCOC(Cn4cncn4)C3)sc2n1", "note": "(stereo not given)", "Percent Effect": -2.01},
      {"smiles": "NC(=O)C1CCN(C(=O)CCn2ccc3cc(Br)ccc32)CC1", "Percent Effect": 0.306},
      {"smiles": "CC(NC(=O)CCC(=O)c1cccs1)c1nnc2n1CCCCC2", "note": "(stereo not given)", "Percent Effect": 3.67},
      {"smiles": "CCOc1ccc(Cl)c(C(=O)NCc2ccc(C(=O)NC)cc2)n1", "Percent Effect": -2.66},
      {"smiles": "O=C(Nc1ccccc1)C1CN(CC2CC2)CC12CCOCC2", "note": "(stereo not given)", "Percent Effect": 0.903},
      {"smiles": "CCCc1nnsc1C(=O)NCC1CCN(S(C)(=O)=O)CC1", "Percent Effect": -7.1},
      {"smiles": "CC(O)CNC(=O)NCc1cccnc1OC1CCCC1", "note": "(stereo not given)", "Percent Effect": -4.34},
      {"smiles": "CC(C)c1cc(C(=O)NCCN2CCCS2(=O)=O)n[nH]1", "Percent Effect": -5.19},
      {"smiles": "O=C(NCCNc1ncccn1)c1ccc(-c2ccco2)[nH]c1=O", "Percent Effect": 6.93},
      {"smiles": "COc1cc(C)nc(N2CCN(C(=O)CN(C)C3CC3)CC2)n1", "Percent Effect": 0.9},
      {"smiles": "O=C(c1cc(Cl)c2c(c1)OCO2)N1CCN(c2ccccn2)CC1", "Percent Effect": -0.949},
      {"smiles": "CC1CCCCN1CCNC(=O)c1ccn(-c2ccc(F)cc2)n1", "note": "(stereo not given)", "Percent Effect": 3.98},
      {"smiles": "CCc1nc(C2CCCN2CCCS(=O)(=O)c2ccccc2)no1", "note": "(stereo not given)", "Percent Effect": -4.39},
      {"smiles": "O=C(Cn1cc(C(=O)O)ccc1=O)NCc1ccc(F)c(Cl)c1", "Percent Effect": 3.08},
      {"smiles": "CC(C)OCCOCc1cccc(NC(=O)NCc2ccncc2)c1", "Percent Effect": 13},
      {"smiles": "Cc1ccc(C2CSCCN2C(=O)c2ccc(C(N)=O)cc2)o1", "note": "(stereo not given)", "Percent Effect": -1.11},
      {"smiles": "Cn1cc(NC(=O)Cn2c(CS(C)(=O)=O)nc3ccccc32)cn1", "Percent Effect": -0.299},
      {"smiles": "O=C(CCN1CCCN(c2nccs2)CC1)Nc1ccccc1", "Percent Effect": -1.81},
      {"smiles": "O=C(NCCn1nc2ccccn2c1=O)c1cccc2[nH]ncc12", "Percent Effect": -0.633},
      {"smiles": "c1ccc(-c2nnc(CNCCn3cccn3)o2)cc1", "Percent Effect": -5.08},
      {"smiles": "CCS(=O)(=O)N1CCC(c2nc3ccc(-c4ccccc4)cn3n2)CC1", "Percent Effect": 0.251},
      {"smiles": "COc1ccc(-c2noc(CNC(C)Cn3cccn3)n2)c(OC)c1", "note": "(stereo not given)", "Percent Effect": -1.71},
      {"smiles": "Cc1cccc(-c2nc(C)nn2CC(=O)NC2CCCC2)c1", "Percent Effect": -5.28},
      {"smiles": "NC(=O)COc1cccc(C(=O)Nc2cnc3n2CCCC3)c1", "Percent Effect": -0.557},
      {"smiles": "CC(C)c1nc(CCNC(=O)NCc2ccnc(N(C)C)c2)cs1", "Percent Effect": -0.713},
      {"smiles": "Cn1cnc(S(=O)(=O)NCCCN2CCCCCC2)c1Cl", "Percent Effect": 1.4},
      {"smiles": "CC(C)NC(=O)Cn1cc(-c2ccccc2)cn1", "Percent Effect": -0.189},
      {"smiles": "CC(O)CN1CCN(C(=O)c2ccc(N(C)C)nc2)CC1", "note": "(stereo not given)", "Percent Effect": 1.24},
      {"smiles": "Cc1ncc(S(C)(=O)=O)c(C2CCCNC2)n1", "note": "(stereo not given)", "Percent Effect": 0.276},
      {"smiles": "CN(Cc1ccc2c(c1)OCO2)Cc1nc2c(cnn2C)c(=O)[nH]1", "Percent Effect": -0.843},
      {"smiles": "COCC(=O)N1CCC2(CC1)COCCN2CCN(C)C", "Percent Effect": 3.2},
      {"smiles": "Cc1nc(C)n(CC2CN(c3ccc(C#N)cn3)CCO2)n1", "note": "(stereo not given)", "Percent Effect": 2.39}
    ]},
    {"biological_target": "Shiga toxin 2 (Escherichia coli O157:H7) (UniProt P09385+P09386)", "test": "E. coli 0.157:H7 Shiga Toxin SOP - stx2 screening assay", "format": "functional", "set-up": "scale not given: direction of the effect not stated beside the values", "conditions": "30 µM", "units": {"Percent Effect": "%"}, "values": [
      {"smiles": "c1cc(OCc2ccc3c(c2)OCO3)ccc1CNC1CC1", "Percent Effect": -108},
      {"smiles": "O=C1CC(c2cccnc2)C2(CCN(S(=O)(=O)C3CC3)CC2)N1", "note": "(stereo not given)", "Percent Effect": 4.96},
      {"smiles": "COc1c(CNCc2ccc(N(C)C)nc2)c(C(C)C)nn1C", "Percent Effect": 14},
      {"smiles": "c1sc(C2CCCC2)nc1CN1CCn2c(nnc2C2CC2)C1", "Percent Effect": 27.9},
      {"smiles": "Cc1oc(-c2nc(C#N)c(N(C)C)o2)cc1S(=O)(=O)N1CCCC1", "Percent Effect": -18.1},
      {"smiles": "Cn1nc(CNC(=O)c2ccc(Cl)cc2)c2c1CCOC2", "Percent Effect": -5.64},
      {"smiles": "Cc1cc(C)n(CC2CCCN2C(=O)c2ccc3[nH]nnc3c2)n1", "note": "(stereo not given)", "Percent Effect": -26.6},
      {"smiles": "Cc1ccc(CN2CCC3(C2)C(=O)N(CC(C)C)c2ccccc23)s1", "note": "(stereo not given)", "Percent Effect": -42.5},
      {"smiles": "CC(C)(C)c1cn2nc(N3CCOC(Cn4cncn4)C3)sc2n1", "note": "(stereo not given)", "Percent Effect": -8.88},
      {"smiles": "NC(=O)C1CCN(C(=O)CCn2ccc3cc(Br)ccc32)CC1", "Percent Effect": 12.4},
      {"smiles": "CC(NC(=O)CCC(=O)c1cccs1)c1nnc2n1CCCCC2", "note": "(stereo not given)", "Percent Effect": 18.5},
      {"smiles": "CCOc1ccc(Cl)c(C(=O)NCc2ccc(C(=O)NC)cc2)n1", "Percent Effect": 13},
      {"smiles": "O=C(Nc1ccccc1)C1CN(CC2CC2)CC12CCOCC2", "note": "(stereo not given)", "Percent Effect": -13.2},
      {"smiles": "CCCc1nnsc1C(=O)NCC1CCN(S(C)(=O)=O)CC1", "Percent Effect": -1.41},
      {"smiles": "CC(O)CNC(=O)NCc1cccnc1OC1CCCC1", "note": "(stereo not given)", "Percent Effect": -12.4},
      {"smiles": "CC(C)c1cc(C(=O)NCCN2CCCS2(=O)=O)n[nH]1", "Percent Effect": -14.6},
      {"smiles": "O=C(NCCNc1ncccn1)c1ccc(-c2ccco2)[nH]c1=O", "Percent Effect": 10.7},
      {"smiles": "COc1cc(C)nc(N2CCN(C(=O)CN(C)C3CC3)CC2)n1", "Percent Effect": -33.1},
      {"smiles": "O=C(c1cc(Cl)c2c(c1)OCO2)N1CCN(c2ccccn2)CC1", "Percent Effect": 18.3},
      {"smiles": "CC1CCCCN1CCNC(=O)c1ccn(-c2ccc(F)cc2)n1", "note": "(stereo not given)", "Percent Effect": -12.3},
      {"smiles": "CCc1nc(C2CCCN2CCCS(=O)(=O)c2ccccc2)no1", "note": "(stereo not given)", "Percent Effect": -9.14},
      {"smiles": "O=C(Cn1cc(C(=O)O)ccc1=O)NCc1ccc(F)c(Cl)c1", "Percent Effect": -51.8},
      {"smiles": "CC(C)OCCOCc1cccc(NC(=O)NCc2ccncc2)c1", "Percent Effect": -69.6},
      {"smiles": "Cc1ccc(C2CSCCN2C(=O)c2ccc(C(N)=O)cc2)o1", "note": "(stereo not given)", "Percent Effect": 8.19},
      {"smiles": "Cn1cc(NC(=O)Cn2c(CS(C)(=O)=O)nc3ccccc32)cn1", "Percent Effect": 1.48},
      {"smiles": "O=C(CCN1CCCN(c2nccs2)CC1)Nc1ccccc1", "Percent Effect": -52.2},
      {"smiles": "O=C(NCCn1nc2ccccn2c1=O)c1cccc2[nH]ncc12", "Percent Effect": -25.7},
      {"smiles": "c1ccc(-c2nnc(CNCCn3cccn3)o2)cc1", "Percent Effect": 0.764},
      {"smiles": "CCS(=O)(=O)N1CCC(c2nc3ccc(-c4ccccc4)cn3n2)CC1", "Percent Effect": -35.2},
      {"smiles": "COc1ccc(-c2noc(CNC(C)Cn3cccn3)n2)c(OC)c1", "note": "(stereo not given)", "Percent Effect": -8.56},
      {"smiles": "Cc1cccc(-c2nc(C)nn2CC(=O)NC2CCCC2)c1", "Percent Effect": -29.1},
      {"smiles": "NC(=O)COc1cccc(C(=O)Nc2cnc3n2CCCC3)c1", "Percent Effect": -2.86},
      {"smiles": "CC(C)c1nc(CCNC(=O)NCc2ccnc(N(C)C)c2)cs1", "Percent Effect": -13.1},
      {"smiles": "Cn1cnc(S(=O)(=O)NCCCN2CCCCCC2)c1Cl", "Percent Effect": 18.1},
      {"smiles": "CC(C)NC(=O)Cn1cc(-c2ccccc2)cn1", "Percent Effect": 2.98},
      {"smiles": "CC(O)CN1CCN(C(=O)c2ccc(N(C)C)nc2)CC1", "note": "(stereo not given)", "Percent Effect": -70},
      {"smiles": "Cc1ncc(S(C)(=O)=O)c(C2CCCNC2)n1", "note": "(stereo not given)", "Percent Effect": -2.77},
      {"smiles": "CN(Cc1ccc2c(c1)OCO2)Cc1nc2c(cnn2C)c(=O)[nH]1", "Percent Effect": 27.6},
      {"smiles": "COCC(=O)N1CCC2(CC1)COCCN2CCN(C)C", "Percent Effect": -1.86},
      {"smiles": "Cc1nc(C)n(CC2CN(c3ccc(C#N)cn3)CCO2)n1", "note": "(stereo not given)", "Percent Effect": 19.5}
    ]}
  ]
}
